{"source": "ChEMBL document CHEMBL4888484", "about": "“Replenishing the malaria drug discovery pipeline: Screening and hit evaluation of the MMV Hit Generation Library 1 (HGL1) against asexual blood stage Plasmodium falciparum ,using a nano luciferase reporter read-out” (2022)", "note": "Hit rate of the full screen: of about 150,000 compounds, about 540 (0.36%) showed an effect of 50% or more. The entries come from a sample that favours strong results as a whole."}
{"tested_on": "Plasmodium falciparum", "experiment": "Primary screen in NF54 nanoGlo assay, in single point, at 2uM, 72h; a lower Z score goes with more inhibition", "type": "functional, Erythrocyte", "settings": "timepoint 72 hour", "units": {"% Inhibition": "%"}}
{"smiles": "O=C(Cc1ccccc1)N1CCN(c2cc(N3CCCC3)ncn2)CC1", "% Inhibition": -8, "Z score": 0.94}
{"smiles": "O=C(Nc1cccc(C(F)(F)F)c1)C1(F)C(F)(F)C(F)(F)C(F)(F)C(F)(F)C1(F)F", "% Inhibition": 2, "Z score": -0.22}
{"smiles": "NC(=O)c1ccc(NCCOc2cccc(Cl)c2Cl)nn1", "% Inhibition": -9, "Z score": 1.2}
{"smiles": "CS(=O)(=O)N1C[C@H]2CC[C@@H](C1)N(CC(=O)N1CCc3ccccc31)C2", "% Inhibition": -9, "Z score": 1.92}
{"smiles": "CCOc1ccc([C@@]2(O)CN3CCCCCC3=[N+]2c2ccc(C)cc2)cc1", "% Inhibition": 1, "Z score": -0.19}
{"smiles": "O=C1N[C@H]2C[C@@H](C(=O)NC[C@H]3O[C@H](CCOc4cc(-c5ccccc5)ccc41)CC[C@@H]3O)N(Cc1ccc(Cl)c(F)c1)C2", "% Inhibition": 37, "Z score": -4.16}
{"smiles": "CC1CCC(C(C)C)C(OC(=O)COC(=O)c2ccncc2)C1", "note": "(configuration not stated)", "% Inhibition": -10, "Z score": 1.31}
{"smiles": "CCOc1ccc2nc(CN(Cc3cnn(C)c3)C3CC3)ccc2c1", "% Inhibition": -7, "Z score": 1.15}
{"smiles": "N#C[C@@H](C(=O)c1cc2ccccc2[nH]1)c1nc2ccccc2s1", "% Inhibition": 16, "Z score": -2.03}
{"smiles": "Cn1nc2c(c1C(=O)NCc1csc(N)n1)CCCC2", "% Inhibition": 5, "Z score": -0.77}
{"smiles": "Oc1nc(-c2cccc(C(F)(F)F)c2)sc1-c1ccccc1", "% Inhibition": 59, "Z score": 0.06}
{"smiles": "Cc1c(C)c2ccc(NC(=O)c3cc4ccccc4o3)cc2[nH]c1=O", "% Inhibition": 93, "Z score": -7.22}
{"smiles": "COc1ccc(F)cc1S(=O)(=O)N1CCc2noc(N)c2C1", "% Inhibition": 72, "Z score": -5.81}
{"smiles": "COC1CCCC(CC(=O)NC2CC(=O)N(C)C2)C1", "note": "(configuration not stated)", "% Inhibition": 2, "Z score": -0.4}
{"smiles": "O=C(N[C@@H]1CC[C@H]2CCOc3ccccc3C(=O)N3CCN(C4CCC(F)(F)CC4)C[C@H]3C(=O)NC[C@H]1O2)C1CCOCC1", "% Inhibition": 29, "Z score": -3.41}
{"smiles": "CC(C)(Oc1cc2c(cc1-c1cncc(C3CC3)c1)CCO2)C(=O)O", "% Inhibition": -1, "Z score": 0.1}
{"smiles": "COc1cccc(-c2cc(O)cc(CC[C@H]3CCCCN3)c2)n1", "% Inhibition": 80, "Z score": -13.26}
{"smiles": "Cc1ccc(N2C(=O)C3C4C=CC(C4=C4CCCCC4)C3C2=O)cc1Cl", "note": "(configuration not stated)", "% Inhibition": -11, "Z score": 1.34}
{"smiles": "CC(=O)Nc1ccccc1CN(Cc1ccc(F)cc1F)C1CC1", "% Inhibition": 9, "Z score": -0.85}
{"smiles": "C[C@H]1CCN(C(=O)c2cccc3c2CCCN3)[C@@H](C)C1", "% Inhibition": 12, "Z score": -1.41}
{"smiles": "COc1ccc2c(O)c(C(=O)NCCN(C)C)cnc2c1", "% Inhibition": -7, "Z score": 0.96}
{"smiles": "CCc1nc2cc(N3CCC(C(=O)N[C@@H](C)CC)CC3)cnc2nc1CC", "% Inhibition": -9, "Z score": 1.42}
{"smiles": "COc1cc(Cl)c(C)cc1NC(=O)c1nc2cc(C)c(C)cc2n(C)c1=O", "% Inhibition": 37, "Z score": 0.48}
{"smiles": "CC(C)[C@@H]1CC[C@H](C)C[C@H]1OC(=O)Cn1cc(-c2ccc(Cl)cc2)[n+]2c1CCC2", "% Inhibition": 79, "Z score": -6.99}
{"smiles": "CC(C(=O)Nc1nccs1)N1CCCC(c2ccn[nH]2)C1", "note": "(configuration not stated)", "% Inhibition": 50, "Z score": -9.08}
{"smiles": "c1ccc(-c2nc(CN3CCc4ccccc4C3)cs2)cc1", "% Inhibition": -1, "Z score": 0.12}
{"smiles": "c1ccc(-c2nc(C[n+]3ccc4c(c3)CCCC4)cs2)cc1", "% Inhibition": 63, "Z score": -6.15}
{"smiles": "Cc1cc(F)cc(NC(=O)N2CCCN(C(=O)C(F)(F)F)CC2)c1", "% Inhibition": -11, "Z score": 1.45}
{"smiles": "O=C(CC(F)(F)F)N1CCC[C@H](Oc2ncccn2)C1", "% Inhibition": 14, "Z score": -1.95}
{"smiles": "Cc1ccccc1Cn1cnc2c1c(=O)n(C1CC1)c(=O)n2-c1ccccc1C", "% Inhibition": 5, "Z score": -0.48}
{"smiles": "O=C(O)c1ccc2c(NC3CCCC3)ncnc2c1", "% Inhibition": -5, "Z score": 0.71}
{"smiles": "CN1CCC(N2CCC(CN(Cc3ccncc3)Cc3c(F)cccc3Cl)CC2)CC1", "% Inhibition": 98, "Z score": -9.12}
{"smiles": "Cc1ccc[n+](CC2OCc3ccccc3CO2)c1", "% Inhibition": 5, "Z score": -0.68}
{"smiles": "CO[C@H]1CN(C2CCN(C(=O)CCc3c[nH]c4ccccc34)CC2)C12CCOCC2", "% Inhibition": -2, "Z score": 0.27}
{"smiles": "COc1ccc(C2=CN(CC(=O)c3ccc(Cl)cc3)C3=CCCCCN23)cc1", "% Inhibition": 37, "Z score": -3.83}
{"smiles": "CCN1CCCCc2cc(C(=O)N[C@H]3CCS(=O)(=O)C3)sc21", "% Inhibition": -2, "Z score": 0.2}
{"smiles": "Cc1cnccc1NCCNCc1ccnc(C(C)C)n1", "% Inhibition": -15, "Z score": 1.39}
{"smiles": "CCN(CC)S(=O)(=O)c1ccc(F)c(C(=O)OCCNC(C)=O)c1", "% Inhibition": -10, "Z score": 0.84}
{"smiles": "COc1ccc2[nH]c3c(c2c1)CCN(C(=O)c1cc(Cl)cc(Cl)c1)[C@@H]3c1ccccc1OC", "% Inhibition": -11, "Z score": 1.21}
{"smiles": "CCn1cnc2c(-c3ccccc3)cn(CC(=O)NCc3ccco3)c2c1=O", "% Inhibition": -9, "Z score": 1.31}
{"smiles": "O=C(CC1CCCCC1)NCC1CCN(c2cc(-c3cccnc3)n[nH]2)CC1", "% Inhibition": -17, "Z score": 1.71}
{"smiles": "O=C(Cc1ccc(F)cc1Cl)N[C@@H](Cc1ccncc1)C1CC(O)C1", "note": "(some centres not stated)", "% Inhibition": -6, "Z score": 1.08}
{"smiles": "C[C@H](NC(=O)c1ccco1)c1cc2c(cc1Br)OCCCO2", "% Inhibition": 60, "Z score": 0.9}
{"smiles": "COc1ccc(NS(=O)(=O)c2c(C)noc2C)cn1", "% Inhibition": 3, "Z score": -0.47}
{"smiles": "O=C(Nc1onc2c1CCC2)c1ccc2ncsc2c1", "% Inhibition": 0, "Z score": 0.01}
{"smiles": "Cn1cnnc1CNC[C@H](O)c1ccc(Cl)cc1", "% Inhibition": -8, "Z score": 1.54}
{"smiles": "Cc1cccc([C@@H](NC(=O)CC2OCCCO2)C(F)(F)F)c1", "% Inhibition": 3, "Z score": -0.38}
{"smiles": "CCCc1cnc(C)nc1-c1ccnc2c1ccn2C", "% Inhibition": -4, "Z score": 0.73}
{"smiles": "O=C(Nc1nc2cccc(Cl)c2o1)c1cccc(F)c1", "% Inhibition": 89, "Z score": -8.47}
{"smiles": "COC[C@H]1CCCN1C[C@@H]1OC[C@H](NC(=O)c2ccc(C#N)cc2)[C@H]1O", "% Inhibition": 9, "Z score": -1.07}
{"smiles": "CC(C)c1ccc2ncnc(N[C@H]3CCc4[nH]cnc4C3)c2c1", "% Inhibition": 96, "Z score": -17.94}
{"smiles": "Oc1cc(CC[C@H]2CCCCN2)cc(-c2cnc3ccccc3n2)c1", "% Inhibition": 59, "Z score": -7.37}
{"smiles": "CCc1nc2c(C(=O)N3CCOc4c(C)cc(C)cc43)ccnc2[nH]1", "% Inhibition": 71, "Z score": -10.67}
{"smiles": "CC(C)CN1CCCC1C(=O)N1CCO[C@H]2CCC[C@H]21", "note": "(some centres not stated)", "% Inhibition": -5, "Z score": 0.92}
{"smiles": "Cc1cnn(C2CN(CC(=O)N3CC(=O)Nc4ccccc43)C2)c1", "% Inhibition": -10, "Z score": 1.59}
{"smiles": "C[C@H](NC(=O)c1cc(C(F)(F)F)n[nH]1)c1n[nH]c(N)n1", "% Inhibition": -2, "Z score": 0.47}
{"smiles": "Cc1ccc(NC(=O)N2CCC(C(NC(=O)c3ccccc3)C(=O)N3CCCCC3C)CC2)cc1", "note": "(configuration not stated)", "% Inhibition": 70, "Z score": 0.76}
{"smiles": "Cc1ccc(-c2nccn3cc(C(=O)N4CCCCC4)nc23)cc1", "% Inhibition": -2, "Z score": 0.32}
{"smiles": "Cc1nc(C(F)(F)F)c(CN(C)C[C@H]2CCOC2)s1", "% Inhibition": -8, "Z score": 1.25}
{"smiles": "CCC(CC)n1nc(C(=O)NCC23CCCN2CCC3)cc1C", "% Inhibition": -15, "Z score": 2.13}
{"smiles": "CCC1([C@@](O)(C#CCN(Cc2ccccc2)C(C)(C)C)c2ccccc2)CCCC1", "% Inhibition": 33, "Z score": -3.73}
{"smiles": "COC[C@](C)(CCO)NC(=O)Nc1cc(F)cc(Br)c1", "% Inhibition": -13, "Z score": 1.11}
{"smiles": "O=C(NCc1ccc(Br)cc1)NC1CC2OCCCC12", "note": "(configuration not stated)", "% Inhibition": -11, "Z score": 1.4}
{"smiles": "Cc1cccc(NC(=O)C2C(=O)N[C@]34CCCCC3C2c2ccccc2O4)c1", "note": "(some centres not stated)", "% Inhibition": 2, "Z score": -0.27}
{"smiles": "Cc1ccc(CN(C(=O)c2ccccc2C)c2cccc(CC(=O)NCCN3CCCC3)c2)cc1", "% Inhibition": -9, "Z score": 1.17}
{"smiles": "COCCN1CC[C@H](CN(C)c2ccncn2)C1", "% Inhibition": 1, "Z score": -0.2}
{"smiles": "O=C(NCC[C@H]1CCOC1)c1ccc(-c2ccc3cc[nH]c(=O)c3c2)cc1", "% Inhibition": -14, "Z score": 1.37}
{"smiles": "O=C(C1CCC1c1ccc(F)cc1)N1CCCC(c2nc3ccc(F)cc3o2)C1", "note": "(configuration not stated)", "% Inhibition": -10, "Z score": 1.06}
{"smiles": "Oc1cccc(CN2CCC3(CC2)C[C@H](c2ccccc2)CN(C2CC2)C3)c1", "% Inhibition": 76, "Z score": -2.68}
{"smiles": "COc1cccc(S(=O)(=O)N2CCC(OCCOc3ccccc3)CC2)c1", "% Inhibition": 53, "Z score": -0.06}
{"smiles": "COc1cc2ncc3c(-c4ccccc4)n[nH]c3c2cc1OC", "% Inhibition": 9, "Z score": -0.99}
{"smiles": "Cc1ccccc1N1C(=O)CN(C(=O)C2COc3ccccc3O2)CC1C", "note": "(configuration not stated)", "% Inhibition": -1, "Z score": 0.18}
{"smiles": "COc1ccc(-c2n[nH]c3c2[C@@H](c2ccc(OCc4ccccc4F)cc2)CC(=O)O3)cc1", "% Inhibition": -7, "Z score": 1.23}
{"smiles": "O=C(Cn1nccn1)N1CCN(Cc2ccc3c(c2)OCO3)CC1", "% Inhibition": 2, "Z score": -0.28}
{"smiles": "O=C(Nc1ccc2c(c1)OCCCO2)c1ccco1", "% Inhibition": 29, "Z score": -3.9}
{"smiles": "O=C(Nc1ccnn1C1CCC1)c1ccc(-c2cn[nH]c2)cn1", "% Inhibition": -10, "Z score": 1.42}
{"smiles": "O=C(O)C1(NCc2cc(-c3ccc(Cl)cc3)no2)CCCC1", "% Inhibition": 11, "Z score": -1.27}
{"smiles": "CCOCCCNCc1ccc(F)cc1", "% Inhibition": -10, "Z score": 1.59}
{"smiles": "Cn1nc(-c2nc(-c3cccc(F)c3)no2)c2c1CCN(C(=O)c1cccc(F)c1)C2", "% Inhibition": -7, "Z score": 0.84}
{"smiles": "O=C(NCCn1c(=O)[nH]c2ccsc2c1=O)c1ccccc1Cl", "% Inhibition": -10, "Z score": 1.7}
{"smiles": "CCOC(=O)c1n[nH]cc1CNCc1cccnc1N(C)C", "% Inhibition": 4, "Z score": -0.61}
{"smiles": "COc1ccc2[nH]c3c(c2c1)CCN(C(=O)c1ccc(C)c(C)c1)[C@H]3COCc1ccccc1", "% Inhibition": 0, "Z score": 0.02}
{"smiles": "O=C(c1ccccc1Oc1ccccc1)N1CCO[C@]2(CNCCOC2)C1", "% Inhibition": 5, "Z score": -0.96}
{"smiles": "CNCCc1c(-c2ccccc2)[nH]n(-c2ccccc2)c1=O", "% Inhibition": 82, "Z score": -6.33}
{"smiles": "CCn1cc(-c2cc(O)cc(CC[C@H]3CCCCN3)c2)c(C)n1", "% Inhibition": 3, "Z score": -0.45}
{"smiles": "Fc1ccc(C2=C[C@@H](c3ccc(Cl)cc3)N3N=C(c4ccc(Cl)cc4)NC3=N2)cc1", "% Inhibition": 96, "Z score": -14.66}
